ST2 inh – inhibitors of human ST2 (IL1RL1) binding to IL-33 | Q01638 | AlphaLISA ST2-Fc/biotin-IL-33 interaction, 1 h | inhibition, % for hits at 17 µM | 78,000 tested, 2.3% active; in the data active means inhibition above about 30%
Target sequence (Q01638 whole entry, looked up): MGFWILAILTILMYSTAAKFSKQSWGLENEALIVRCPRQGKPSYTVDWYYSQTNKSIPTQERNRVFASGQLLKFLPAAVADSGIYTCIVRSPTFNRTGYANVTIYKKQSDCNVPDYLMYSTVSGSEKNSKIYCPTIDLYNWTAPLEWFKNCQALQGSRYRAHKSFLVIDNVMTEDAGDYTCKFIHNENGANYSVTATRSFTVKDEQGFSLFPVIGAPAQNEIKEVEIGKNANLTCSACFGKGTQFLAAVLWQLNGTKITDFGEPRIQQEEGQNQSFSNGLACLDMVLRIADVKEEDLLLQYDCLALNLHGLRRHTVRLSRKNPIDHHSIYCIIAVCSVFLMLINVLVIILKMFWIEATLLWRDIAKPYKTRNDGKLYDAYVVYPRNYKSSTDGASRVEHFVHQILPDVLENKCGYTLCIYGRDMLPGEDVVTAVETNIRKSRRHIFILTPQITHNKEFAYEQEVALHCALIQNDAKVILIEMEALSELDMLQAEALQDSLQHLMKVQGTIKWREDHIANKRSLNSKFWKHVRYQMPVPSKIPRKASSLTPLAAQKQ
Numbers without * were called inactive; i = inactive; ! = not confirmed by another sample. This excerpt belongs to a sample that is enriched for hits.

SMILES	ST2 inh
N#Cc1ccc(N=c2oc3ccccc3cc2C(=O)Nc2ccccc2)cc1	33%*
CCOC(=O)C1CCCN(C(=O)c2cn(C)c(=O)c3cc(OC)c(OC)cc23)C1 (configuration not stated)	35%*
Cc1ccccc1C(=O)Nc1ccc([N+](=O)[O-])cc1	i
CCn1c(=O)n(-c2ccc(C)c(C)c2)c2nc(-c3cccs3)nc(C(N)=O)c21	i
O=C(Nc1ccc(-c2cn3ccccc3n2)cc1)c1cc2cc(Br)ccc2oc1=O	i
COc1ccc(N/C=C(/c2cc(O)ccc2O)[N+](=O)[O-])cc1	45%*
CCSC1=N/C(=C\c2ccc(C(=O)O)cc2)C(=O)S1	i
O=C(NCC(CN1CCOCC1)([N+](=O)[O-])[N+](=O)[O-])c1ccccc1	i
COc1cccc(C=Nc2ccc(S(=O)(=O)Nc3cc(C)on3)cc2)c1O	i
O=C1CC(Sc2ccccn2)C(=O)N1c1ccc(Br)cc1 (configuration not stated)	40%*
CCCCN(Cc1ccc(C)s1)C(=O)C(C)N1CCN(C)CC1 (configuration not stated)	i
COc1ccc(CC(=O)Nc2ccc(C)c([N+](=O)[O-])c2)cc1	i
COc1ccccc1-n1c(SCC(=O)Nc2ccccc2)nc2c(c1=O)SCC2	35%*!
COc1ccc(OCC(=O)Nc2ccc(OC)cc2[N+](=O)[O-])cc1	i
O=C(Nc1ccccc1C(=O)O)c1ccc(S(=O)(=O)N2CCCCC2)cc1	i
COc1ccc(NC(=O)CC2SC(N)=NC2=O)c([N+](=O)[O-])c1 (configuration not stated)	i
N#CC1=C(N)Oc2n[nH]c(-c3ccncc3)c2C1c1cc2c(cc1Br)OCO2 (configuration not stated)	i
COc1ccc(C2=Nn3c(nnc3-c3ccccc3)SC2)cc1	i
CC1(C)CC(=O)C2=C(C1)Nc1ccccc1N(C(=O)Cc1ccc(Cl)cc1)C2c1ccco1 (configuration not stated)	i
CC(=O)c1cccc(NC(=O)c2cc3cc(Br)cc(Br)c3oc2=O)c1	i
CN(Cc1ccc(Sc2nncn2C)o1)C1CCCN(Cc2ccccc2F)C1 (configuration not stated)	i
Cc1nccn1-c1c2c(c(C#N)c3nc4ccccc4n13)CCC2	i
CC(=O)[C@]1(O)Cc2c(O)c3c(c(O)c2[C@@H](O[C@H]2C[C@H](N)[C@H](O)[C@H](C)O2)C1)C(=O)c1ccccc1C3=O	34%*
CCN1/C(=c2/sc3nc4ccccc4n3c2=O)C=Cc2cc(C)ccc21	i
Cc1c(Cl)cccc1N=Cc1nc(-c2ccc(Cl)cc2)oc1O	33%*
SMILES	ST2 inh
COc1ccccc1/C=C1/C(=O)NN(c2ccc(C)c(Cl)c2)C1=O	i
CN1CCN(Cc2ccc(OCc3ccccc3)cc2)CC1	i
CCC(C)N(Cc1cccc(Cl)c1)C(=O)c1ccc(C)c(N2CCNC2=O)c1 (configuration not stated)	i
CCOc1ccc(CN2CCC(C(=O)NC3CCCCCC3)CC2)cc1	i
CS(=O)CCC/C(=N/OS(=O)(=O)O)S[C@@H]1O[C@H](CO)[C@@H](O)[C@H](O)[C@H]1O (some centres not stated)	i
O=C(Nc1cccc(-c2ccco2)c1)C1CCN(CC(O)CO)CC1 (configuration not stated)	i
O=C1OC(c2ccc([N+](=O)[O-])cc2)=N/C1=C\c1ccccc1	i
CCC(C)N(Cc1cccnc1)C(=O)CCN(C)S(C)(=O)=O (configuration not stated)	i
O=C(NCCC1CCCN(Cc2cccnc2)C1)c1ccccc1O (configuration not stated)	i
COc1ccc(-c2nc(C#N)c(N3CCOCC3)o2)cc1	i
COc1ccc(NC(=O)COc2ccccc2)c([N+](=O)[O-])c1	i
CCOc1ccc(-c2csc(/C(C#N)=C/c3ccc(N(C)C)cc3)n2)cc1	65%*
CN1CC(n2cnc(-c3ccccc3)c2-c2ccccc2C(=O)O)CCC1=O (configuration not stated)	i
COc1ccc(-c2ccc(CN3CCN(C)CC3)cn2)cc1C	i
Cc1c(Cc2ccccc2)c(=O)oc2cc(OCC(=O)O)ccc12	i
CC(C)c1nc2cc(C(=O)NCC(C)(C)N3CCOCC3)ccc2o1	i
O=C(CN1C(=O)/C(=C\c2ccc(Cl)cc2)Sc2ccccc21)N1CCOCC1	i
CCOC(=O)c1ccc(-c2ccc(/C=C/c3[nH]c(=O)[nH]c(=O)c3[N+](=O)[O-])o2)cc1	i
Cc1ccc(N2C(=O)C3Sc4[nH]c(=O)sc4C(c4ccccc4)C3C2=O)cc1 (configuration not stated)	34%*
O=[N+]([O-])c1cc(C=Nc2ccccc2I)ccc1Br	35%*
COc1ccc(N=Cc2cc(Br)cc(Br)c2O)c(OC)c1	i
NS(=O)(=O)c1ccc(NC(=O)c2ccccc2[N+](=O)[O-])cc1	32%*
COc1ccc(OCc2ccccc2F)c(/C=C2\C(=O)NN(c3ccccc3)C2=O)c1	35%*
Cc1[nH]c2ccc(CNC(=O)c3ccc(=O)[nH]c3)cc2c1C	i
CCc1cccc(NS(=O)(=O)c2cccc3nsnc23)c1	i
SMILES	ST2 inh
COc1cc2ccccc2cc1C(=O)Nc1nc(-c2cc3ccccc3oc2=O)cs1	i
CN1CCc2cc(Cl)c(O)cc2[C@@H](c2ccccc2)C1	i
C[C@@H]1C(=O)O[C@H]2[C@H]1CC[C@@]1(C)Cc3sc(Nc4ccc(C(=O)O)cc4)nc3[C@@H](C)[C@H]21	85%*
CS(=O)(=O)c1ccc2nc(NC(=O)c3ccccc3[N+](=O)[O-])sc2c1	i
O=C(CCCn1c(=O)c2sccc2n(Cc2ccc(Cl)cc2)c1=O)NCc1ccco1	i
COc1ccc(-c2nc(NC(C)=O)c3c(=O)oc4ccccc4c3n2)cc1	i
Cc1nn(Cc2ccccc2)c(C)c1NC(=O)c1cc(-c2cccc(Cl)c2)on1	i
CCc1nc2cccnc2n1C1CCN(S(=O)(=O)c2ccc(C(C)(C)C)cc2)CC1	i
O=C1OC(c2ccc3c(c2)OCO3)=N/C1=C\c1ccccc1Br	i
Cc1ccc(C2=N/C(=C\c3cccc(F)c3)C(=O)O2)cc1[N+](=O)[O-]	i
O=C1S/C(=C\c2ccc(O)cc2)C(=O)N1c1cccc(O)c1	i
CC1=C(C(=O)Nc2ccc(C)cn2)C(c2ccccc2C)C2=C(CC(C)(C)CC2=O)N1 (configuration not stated)	i
Cc1csc2ncc(C(=O)Nc3ccccc3)c(=O)n12	i
COc1ccc(NC2=C(N(C)C)C(=O)c3ccccc3C2=O)cc1	44%*
COc1cccc(/C=C2/SC(=Nc3ccccc3)NC2=O)c1OC	i
CC1(C)CC(=O)C2=C(C1)OC(N)=C(C#N)C2c1ccc2c(c1Br)OCO2 (configuration not stated)	i
O=C(Cn1nc(-c2ccccc2)ccc1=O)NCc1cccnc1	i
C=CCn1c(CCNC(=O)CCC)nc2ccccc21	i
C=CCN(CC=C)C(=O)C(c1ccccc1)c1ccccc1	i
Cc1ccc(SCc2cc(=O)[nH]c(SCC(=O)Nc3ccccc3-c3ccccc3)n2)cc1	i
O=[N+]([O-])c1cc(Br)cc(C=Nc2ccc(I)cc2)c1O	i
COc1cc(OC)cc(-c2cc3nc(C)c(CCC(=O)NC(C)c4cccs4)c(C)n3n2)c1 (configuration not stated)	i
C=CCNC(=O)Nc1nc2c(s1)C[C@]1(C)CC[C@@H]3[C@H](OC(=O)[C@H]3C)[C@H]1[C@@H]2C	34%*
O=C(Nc1nc2c(cc3c4c(cccc42)CC3)s1)c1ccc2c(c1)OCCO2	i
N#CSCCCCOc1ccccc1Cl	i
